Experimental data taken from PubChem BioAssay AID1529 (NMMLSC, 2009).
About 4,200 (1.4%) of roughly 290,000 compounds were called active.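 The calls were made as follows: active = binding response more than 3 SD above or below the average of its plate-row segment, actives on both sides; inconclusive = wells at one plate position flagged as instrument error; inactive = the rest.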 Many of the other results were omitted from the sample, so actives are more common in it than they were.

What follows are compounds tested against Mitogen-activated protein kinase kinase kinase 3 (Homo sapiens) (UniProt Q99759) (assay: compounds raising or lowering MEK5 association with MEKK3 PB1 – biochemical, wildtype MEKK3, multiplex bead flow cytometry, Alexa488-MEK5, primary screen (AID 1529;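 also: Alexa488 bead fluorescence after subtracting the streptavidin-only scavenger bead signal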)). Conditions: bead-based flow cytometry, Alexa488-MEK5 binding to MEKK3; at 10 µM; actives lie on both sides.
Sequence of Mitogen-activated protein kinase kinase kinase 3 (Homo sapiens) (Q99759 whole entry, looked up): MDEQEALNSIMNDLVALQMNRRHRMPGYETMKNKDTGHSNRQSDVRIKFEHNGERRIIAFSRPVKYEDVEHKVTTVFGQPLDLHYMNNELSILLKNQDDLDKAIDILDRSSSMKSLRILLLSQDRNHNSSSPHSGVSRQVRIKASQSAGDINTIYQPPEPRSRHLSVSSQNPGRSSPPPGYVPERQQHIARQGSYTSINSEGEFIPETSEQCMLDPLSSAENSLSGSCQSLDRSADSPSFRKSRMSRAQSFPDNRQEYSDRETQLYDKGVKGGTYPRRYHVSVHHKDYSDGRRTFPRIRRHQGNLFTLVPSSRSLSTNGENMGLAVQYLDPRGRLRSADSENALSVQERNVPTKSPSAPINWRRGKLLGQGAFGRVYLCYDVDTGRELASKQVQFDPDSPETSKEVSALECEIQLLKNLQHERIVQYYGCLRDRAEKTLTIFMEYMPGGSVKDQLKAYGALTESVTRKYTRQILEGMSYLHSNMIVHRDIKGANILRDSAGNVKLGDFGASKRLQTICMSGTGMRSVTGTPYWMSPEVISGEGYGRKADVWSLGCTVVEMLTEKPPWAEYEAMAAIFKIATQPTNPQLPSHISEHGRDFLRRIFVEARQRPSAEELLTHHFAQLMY
With `COC(=O)C1=C(c2cc3ccccc3s2)C[C@@H]2CC[C@H]1N2C(=O)NC(C)C` the binding response (% of control) was 108% (inactive).
With `COC(=O)C1=C(c2ccccc2)C[C@@H]2CC[C@H]1N2C(=O)N1CCCCC1` the binding response (% of control) was 102% (inactive).
With `COc1ccc2c(c1)[C@]13CCCCC1C(C2)N(C)CC3` (stereo not given in full) the binding response (% of control) was 100% (inactive).
In the case of `COC(=O)C1=C(c2cc3ccccc3s2)C[C@@H]2CC[C@H]1N2C(=O)NCCO`, the binding response (% of control) is reported as 107% (inactive).
In the case of `CN(C)CC1CCCCC1OC(=O)c1ccc(Cl)c(Cl)c1` (stereo not given), the binding response (% of control) is reported as 135% (active).
For `O=C(CCNS(=O)(=O)c1ccccc1)Nc1ccc(Cl)cc1C(=O)c1ccccc1`, the binding response (% of control) was 107% (inactive).
In the case of `Fc1ccc(N2CCN(Cc3ccc4c(c3)OCO4)CC2)cc1`, the binding response (% of control) is reported as 98% (inactive).
With `COc1ccc2[nH]c3c(c2c1)CCN[C@H]3C` the binding response (% of control) was 105% (inactive).
For `O=C(Cc1ccccc1[N+](=O)[O-])N1CCN(Cc2ccc3c(c2)OCO3)CC1`, the binding response (% of control) was 46% [inhibitor] (active).
With `COc1ccc(C(=O)C2CCCN(Cc3ccc(C)s3)C2)cc1OC` (stereo not given) the binding response (% of control) was 103% (inactive).
With `O=C1NC(=O)C(CCc2ccccn2)(Cc2cccc(Cl)c2Cl)C(=O)N1c1ccc(Br)cc1` (stereo not given) the binding response (% of control) was 89% (inactive).
`CCOc1ccc(CN(CCCl)CCCl)cc1C(=O)OC` was tested, and the binding response (% of control) was 111% (inactive).
In the case of `CN(C)C(=O)Oc1ccc2c(c1)O/C(=C\c1ccccc1)C2=O`, the binding response (% of control) is reported as 102% (inactive).
With `COc1ccc2c(c1O)-c1cccc3c1[C@@H](C2)N(C)CC3` the binding response (% of control) was 95% (inactive).
For `Cc1ccc(N2C(=O)NC(=O)C(CCc3ccncc3)(Cc3cccc(Cl)c3Cl)C2=O)cc1` (stereo not given), the binding response (% of control) was 138% (active).
In the case of `CC[C@H]1CC2CN3CCc4c([nH]c5ccccc45)C(C(=O)OC)(C2)C13` (stereo not given in full), the binding response (% of control) is reported as 99% (inactive).
In the case of `Cc1cc(=O)oc2c(C)c(OCC(=O)N3CCN(Cc4ccc5c(c4)OCO5)CC3)ccc12`, the binding response (% of control) is reported as 106% (inactive).
`COc1cccc(C(=O)N2C[C@H]3C[C@@H](C2)c2cccc(=O)n2C3)c1` was tested, and the binding response (% of control) was 98% (inactive).
`COC(=O)C1=C(c2cc3ccccc3s2)C[C@@H]2CC[C@H]1N2C(=O)NCc1cccc2ccccc12` was tested, and the binding response (% of control) was 105% (inactive).
In the case of `CN1CCN(C(=S)SCC(=O)Nc2ccc(Cl)cc2C(=O)c2ccccc2)CC1`, the binding response (% of control) is reported as 108% (inactive).
`NCC(O)c1ccc(O)cc1` (stereo not given) was tested, and the binding response (% of control) was 74% [inhibitor] (active).
In the case of `O=C(COC(=O)c1ccccc1)Nc1ccc(Cl)cc1C(=O)c1ccccc1`, the binding response (% of control) is reported as 131% (active).
`CCCn1c(C(=O)c2ccccc2OC)nc2ccccc21` was tested, and the binding response (% of control) was 98% (inactive).
`Cc1ccsc1C(=O)C1CCCN(Cc2ccc(O)cc2)C1` (stereo not given) was tested, and the binding response (% of control) was 96% (inactive).
`COc1cccc(OC)c1C(=O)NC(=S)N1C[C@H]2C[C@H](C1)c1cccc(=O)n1C2` was tested, and the binding response (% of control) was 103% (inactive).
`CNCC(O)c1cc(F)c(OCc2ccccc2)c(OCc2ccccc2)c1F` (stereo not given) was tested, and the binding response (% of control) was 103% (inactive).
In the case of `Cc1ccc(CN2CCCC(C(=O)c3ccc4c(c3)OCO4)C2)cc1C` (stereo not given), the binding response (% of control) is reported as 49% [inhibitor] (active).
For `CN(C)CC1Oc2ccccc2OC1(O)c1ccccc1` (stereo not given), the binding response (% of control) was 106% (inactive).
For `COc1ccc(-c2nn(CCC#N)cc2C(=O)Nc2ccc(C(C)=O)cc2)cc1`, the binding response (% of control) was 111% (inactive).
With `COC(=O)C1=C(c2cc3ccccc3o2)C[C@@H]2CC[C@H]1N2C(=O)NC1CCCCC1` the binding response (% of control) was 103% (inactive).
